Test results taken from the supplement of paper PMC11026393.

System: H1299
Assay: difference in mean normalized H2B-mRuby nuclear fluorescence intensity relative to DMSO control (normalized intensity difference (DMSO = 0)); higher = stronger increase in transgene reporter fluorescence
Conditions: 24 h
Experimental: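 Cancer cell lines stably expressing H2B-mRuby2 from a lentiviral PGK promoter were treated with each drug for 24 h and imaged on a Leica DMI8 (ex 541-551 / em 565-605 nm). Nuclei were segmented in CellProfiler. The value is the difference in mean per-nucleus normalized H2B-mRuby intensity versus DMSO-treated cells (about 3 repeats x 4 fields). Doxorubicin is itself fluorescent. Dasatinib is in nM.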

Q: With `O=C(Nc1ccc2[nH]nc(-c3ccncc3)c2c1)[C@@H]1CCN(CC(=O)N2CCN(c3ccc(-c4ncccn4)cc3)CC2)C1` (concentration unit: uM) as the compound, how does the difference (concentration: 0.05) read?
A: -0.0926

Q: And the difference (concentration: 0.1)?
A: -0.0835

Q: What about the difference (concentration: 0.25) of the same compound?
A: -0.13

Q: What about the difference (concentration: 1) of the same compound?
A: -0.131

Q: And the difference (concentration: 5)?
A: -0.0355

Q: `COc1cc(Nc2c(C#N)cnc3cc(OCCCN4CCN(C)CC4)c(OC)cc23)c(Cl)cc1Cl` (concentration unit: uM) was tested. Which difference (concentration: 0.25) did it give?
A: -0.202

Q: And the difference (concentration: 1)?
A: -0.134

Q: What about the difference (concentration: 2.5) of the same compound?
A: -0.0971

Q: What about the difference (concentration: 5) of the same compound?
A: -0.166

Q: What about the difference (concentration: 20) of the same compound?
A: -0.0502

Q: `C[C@@H]1C[C@H](N)C[C@H](c2ccncc2NC(=O)c2ccc(F)c(-c3c(F)cccc3F)n2)C1` was tested. Which difference (concentration: 1) did it give?
A: 0.00842

Q: What about the difference (concentration: 2.5) of the same compound?
A: 0.0956

Q: And the difference (concentration: 5)?
A: 0.0409

Q: What about the difference (concentration: 10) of the same compound?
A: 0.137

Q: And the difference (concentration: 25)?
A: 0.227

Q: Which results are given for `Nc1ncn([C@@H]2O[C@H](CO)[C@@H](O)[C@H]2O)c(=O)n1` (concentration unit: uM)?
A: difference (concentration: 1): 0.0691; difference (concentration: 2.5): 0.0657; difference (concentration: 5): 0.123; difference (concentration: 10): 0.125; difference (concentration: 20): 0.109

Q: For `COc1cc2ncnc(Nc3ccc(F)c(Cl)c3)c2cc1OCCCN1CCOCC1` (concentration unit: uM), which difference (concentration: 1) is on record?
A: -0.0187

Q: And the difference (concentration: 2.5)?
A: 0.0302

Q: And the difference (concentration: 5)?
A: -0.00342

Q: What about the difference (concentration: 10) of the same compound?
A: 0.0329

Q: What about the difference (concentration: 20) of the same compound?
A: 0.0679

Q: What does the source list for `CO[C@H]1C[C@@H]2CC[C@@H](C)[C@@](O)(O2)C(=O)C(=O)N2CCCC[C@H]2C(=O)O[C@H]([C@H](C)C[C@@H]2CC[C@@H](O)[C@H](OC)C2)CC(=O)[C@H](C)/C=C(\C)[C@@H](O)[C@@H](OC)C(=O)[C@H](C)C[C@H](C)/C=C/C=C/C=C/1C` (concentration unit: nM)?
A: difference (concentration: 2.5): -0.0109; difference (concentration: 10): 0.177; difference (concentration: 25): 0.0761; difference (concentration: 50): 0.0674; difference (concentration: 250): 0.0406

Q: Which results are given for `COc1cc(Nc2ncc3c(n2)-c2ccc(Cl)cc2C(c2c(F)cccc2OC)=NC3)ccc1C(=O)O` (concentration unit: nM)?
A: difference (concentration: 10): -0.0235; difference (concentration: 50): -0.0295; difference (concentration: 250): 0.00737; difference (concentration: 500): 0.159; difference (concentration: 1000): 0.136

Q: Which results are given for `COc1cccc2c1C(=O)c1c(O)c3c(c(O)c1C2=O)C[C@@](O)(C(=O)CO)C[C@@H]3O[C@H]1C[C@H](N)[C@H](O)[C@H](C)O1` (concentration unit: nM)?
A: difference (concentration: 25): 0.0124; difference (concentration: 100): 0.112; difference (concentration: 250): 0.0484; difference (concentration: 1000): 0.0826; difference (concentration: 2500): 0.218
